According to the supplement of paper PMC10849652:
About 7,900 targets were measured; listed, in parts, are those with a hit and a random draw of the rest. About 0.6% of all pairs of compound and target were hits. Values without a mark were called inactive.

Experiments:
Experiment in all cases: log2 fold change, soluble protein after heating vs DMSO (PISA); higher = thermal stabilisation; K562 cells, 10 uM, 30 min; active = over 0.2 and 3.5 SD of the protein, either way, in both replicates (recomputed)
IRAK-1-4 Inhibitor I = compound: C1COCCN1CCN2C3=CC=CC=C3N=C2NC(=O)C4=CC(=CC=C4)[N+](=O)[O-] [IRAK-1-4 Inhibitor I]
How it was run: (§1)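 Soluble protein was defined as the supernatant after 21,000xg for 90 min. It came from K562 cells at 2×10^6 cells/mL given 10 μM compound for 30 min, heated in aliquots for 3 min across 48°C-58°C, pooled, and extracted in PBS with 0.5% NP-40 at 4°C, and was quantified by TMTpro 16plex LC-MS/MS with equalised channel sums. Thermal stability against control samples, from duplicates, is reported as log2 fold change.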

ibrutinib = compound: C=CC(=O)N1CCC[C@@H](n2nc(-c3ccc(Oc4ccccc4)cc3)c3c(N)ncnc32)C1 [ibrutinib]
How it was run: as §1

[1] = compound: CC(=O)c1cnc2ccc(-c3cc(Cl)c(O)c(Cl)c3)nc2c1N[C@H]1CC[C@H](CN(C)C)CC1
How it was run: as §1

ralimetinib = compound: CC(C)(C)Cn1c(N)nc2ccc(-c3[nH]c(C(C)(C)C)nc3-c3ccc(F)cc3)nc21 [ralimetinib]
How it was run: as §1

[2] = compound: CC(C)(O)CC(=O)NCCn1ccc2ncnc(Nc3ccc(Oc4cccc(C(F)(F)F)c4)c(Cl)c3)c21
How it was run: as §1

[3] = compound: CC(C)C1=C2N=C(C=C(N2N=C1)NCC3=CC=CC=C3)NCCCCCCN
How it was run: as §1

[4] = compound: CC(C)C[C@@H](C=O)NC(=O)[C@H](CC(C)C)NC(=O)[C@H](CC(C)C)NC(=O)OCc1ccccc1
How it was run: as §1

pinometostat = compound: CC(C)N(C[C@H]1O[C@@H](n2cnc3c(N)ncnc32)[C@H](O)[C@@H]1O)[C@H]1C[C@@H](CCc2nc3cc(C(C)(C)C)ccc3[nH]2)C1 [pinometostat]
How it was run: as §1

[5] = compound: CC1=C(C(CC(=O)N1)C2=CC=C(C=C2)C(F)(F)F)C(=O)NC3=C(C=C4C(=C3)C=NN4)F
How it was run: as §1

[6] = compound: CC1=C(C2=C(C=C1)C(=O)C3=CC=CC=C3N2CCCN)C
How it was run: as §1

[7] = compound: CC1=C(C=C(C=C1)NC(=O)C2=CC(=CC=C2)C(C)(C)C#N)NC3=CC4=C(C=C3)N=CN(C4=O)C
How it was run: as §1

[8] = compound: CC1=C(C=C(C=C1)NC(=O)C2=CC(=CC=C2)N(C)C)NC(=O)C3=CC=C(C=C3)O
How it was run: as §1

[9] = compound: CC1=CC=C(C=C1)SC2=C3C=C(SC3=CN=C2)C(=O)N
How it was run: as §1

[10] = compound: CC1=NC(=CC=C1)C2=C(N=C(N2)C(C)(C)C)C3=CC4=NC=CN=C4C=C3
How it was run: as §1

Nexturastat A = compound: CCCCN(Cc1ccc(C(=O)NO)cc1)C(=O)Nc1ccccc1 [Nexturastat A]
How it was run: as §1

vemurafenib = compound: CCCS(=O)(=O)Nc1ccc(F)c(C(=O)c2c[nH]c3ncc(-c4ccc(Cl)cc4)cc23)c1F [vemurafenib]
How it was run: as §1

[11] = compound: CCCS(=O)(=O)Nc1ccc(F)c(C(=O)c2c[nH]c3ncc(Cl)cc23)c1F
How it was run: as §1

[12] = compound: CCCc1cc(C)[nH]c(=O)c1CNC(=O)c1cc(-c2ccnc(N3CCN(C)CC3)c2)cc2c1cnn2C(C)C
How it was run: as §1

givinostat = compound: CCN(CC)Cc1ccc2cc(COC(=O)Nc3ccc(C(=O)NO)cc3)ccc2c1 [givinostat]
How it was run: as §1

barasertib = compound: CCN(CCCOc1ccc2c(Nc3cc(CC(=O)Nc4cccc(F)c4)[nH]n3)ncnc2c1)CCOP(=O)(O)O [barasertib]
How it was run: as §1

Sequence of UniProt Q01804 (Q01804 whole entry, looked up): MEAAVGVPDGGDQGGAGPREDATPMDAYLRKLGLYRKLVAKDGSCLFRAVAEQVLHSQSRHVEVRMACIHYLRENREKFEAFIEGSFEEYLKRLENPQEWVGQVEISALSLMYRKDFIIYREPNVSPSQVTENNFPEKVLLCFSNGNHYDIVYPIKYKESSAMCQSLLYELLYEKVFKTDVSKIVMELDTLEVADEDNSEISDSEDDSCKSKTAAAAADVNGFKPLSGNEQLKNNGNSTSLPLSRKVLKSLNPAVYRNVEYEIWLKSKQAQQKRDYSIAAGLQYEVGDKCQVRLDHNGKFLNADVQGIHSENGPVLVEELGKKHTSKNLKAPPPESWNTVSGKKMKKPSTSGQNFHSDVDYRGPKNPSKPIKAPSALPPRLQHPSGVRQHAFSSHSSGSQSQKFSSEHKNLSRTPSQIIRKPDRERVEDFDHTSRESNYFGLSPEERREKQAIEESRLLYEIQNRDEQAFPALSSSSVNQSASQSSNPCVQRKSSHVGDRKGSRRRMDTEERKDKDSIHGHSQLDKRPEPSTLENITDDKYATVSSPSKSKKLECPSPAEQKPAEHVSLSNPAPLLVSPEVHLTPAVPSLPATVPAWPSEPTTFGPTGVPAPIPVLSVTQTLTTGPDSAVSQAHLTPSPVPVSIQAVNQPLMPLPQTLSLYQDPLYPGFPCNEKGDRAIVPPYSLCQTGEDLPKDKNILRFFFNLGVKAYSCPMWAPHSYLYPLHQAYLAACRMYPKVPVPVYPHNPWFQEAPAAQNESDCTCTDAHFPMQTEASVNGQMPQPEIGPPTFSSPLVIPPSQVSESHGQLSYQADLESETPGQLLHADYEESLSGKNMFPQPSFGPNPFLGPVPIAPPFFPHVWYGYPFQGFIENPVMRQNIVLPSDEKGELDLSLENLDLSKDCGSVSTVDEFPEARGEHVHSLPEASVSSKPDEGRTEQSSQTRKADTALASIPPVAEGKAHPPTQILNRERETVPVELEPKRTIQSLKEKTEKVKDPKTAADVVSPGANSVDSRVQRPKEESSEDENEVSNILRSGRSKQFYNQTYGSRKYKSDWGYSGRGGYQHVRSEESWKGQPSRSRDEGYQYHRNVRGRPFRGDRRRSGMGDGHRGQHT
Sequence of UniProt Q8N543 (Q8N543 whole entry, looked up): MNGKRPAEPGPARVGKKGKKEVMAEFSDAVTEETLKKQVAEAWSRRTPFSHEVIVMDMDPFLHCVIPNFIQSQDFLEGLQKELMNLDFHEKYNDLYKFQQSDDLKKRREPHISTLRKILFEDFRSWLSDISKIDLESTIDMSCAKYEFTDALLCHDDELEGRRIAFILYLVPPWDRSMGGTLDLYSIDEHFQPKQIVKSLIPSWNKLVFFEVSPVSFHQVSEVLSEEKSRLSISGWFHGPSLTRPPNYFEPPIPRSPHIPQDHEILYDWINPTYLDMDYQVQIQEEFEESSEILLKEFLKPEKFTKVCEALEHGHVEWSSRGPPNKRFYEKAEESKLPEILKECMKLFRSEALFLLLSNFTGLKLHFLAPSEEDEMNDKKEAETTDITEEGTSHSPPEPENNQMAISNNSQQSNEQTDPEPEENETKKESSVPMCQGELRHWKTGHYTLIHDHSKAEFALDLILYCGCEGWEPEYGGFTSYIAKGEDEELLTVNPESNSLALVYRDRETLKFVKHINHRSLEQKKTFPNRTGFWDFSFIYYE
Sequence of UniProt P20585 (P20585 whole entry, looked up): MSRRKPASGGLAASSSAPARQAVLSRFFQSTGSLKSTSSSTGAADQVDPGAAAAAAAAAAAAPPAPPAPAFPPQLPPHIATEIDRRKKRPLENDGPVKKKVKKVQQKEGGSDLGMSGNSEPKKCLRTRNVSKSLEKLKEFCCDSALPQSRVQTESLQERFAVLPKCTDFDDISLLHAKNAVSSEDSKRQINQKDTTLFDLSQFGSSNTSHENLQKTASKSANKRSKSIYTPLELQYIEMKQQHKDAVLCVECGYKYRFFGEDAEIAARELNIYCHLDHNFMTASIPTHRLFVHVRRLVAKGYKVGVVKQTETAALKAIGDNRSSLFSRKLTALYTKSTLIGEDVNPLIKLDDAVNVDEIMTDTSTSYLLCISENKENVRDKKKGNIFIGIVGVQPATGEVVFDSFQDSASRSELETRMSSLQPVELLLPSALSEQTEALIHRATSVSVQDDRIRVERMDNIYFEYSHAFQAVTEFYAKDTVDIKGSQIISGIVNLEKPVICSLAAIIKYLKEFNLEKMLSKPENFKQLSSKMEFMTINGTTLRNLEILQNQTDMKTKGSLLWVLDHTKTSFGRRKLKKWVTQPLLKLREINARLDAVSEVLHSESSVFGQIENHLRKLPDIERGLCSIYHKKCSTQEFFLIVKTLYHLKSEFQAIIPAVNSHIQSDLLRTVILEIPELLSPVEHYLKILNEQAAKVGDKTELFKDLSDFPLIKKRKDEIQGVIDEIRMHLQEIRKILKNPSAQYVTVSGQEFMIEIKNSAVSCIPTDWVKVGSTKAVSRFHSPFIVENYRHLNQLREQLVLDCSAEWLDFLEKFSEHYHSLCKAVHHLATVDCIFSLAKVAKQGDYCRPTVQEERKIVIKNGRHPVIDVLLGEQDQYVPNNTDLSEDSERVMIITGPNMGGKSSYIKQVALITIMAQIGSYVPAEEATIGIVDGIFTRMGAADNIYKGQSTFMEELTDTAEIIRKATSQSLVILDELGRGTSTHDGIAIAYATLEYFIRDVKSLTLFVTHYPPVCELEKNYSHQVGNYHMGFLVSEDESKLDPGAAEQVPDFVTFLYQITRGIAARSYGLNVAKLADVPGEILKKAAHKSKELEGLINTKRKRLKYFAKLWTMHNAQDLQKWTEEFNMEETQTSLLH
Sequence of UniProt Q9UMY1 (Q9UMY1 whole entry, looked up): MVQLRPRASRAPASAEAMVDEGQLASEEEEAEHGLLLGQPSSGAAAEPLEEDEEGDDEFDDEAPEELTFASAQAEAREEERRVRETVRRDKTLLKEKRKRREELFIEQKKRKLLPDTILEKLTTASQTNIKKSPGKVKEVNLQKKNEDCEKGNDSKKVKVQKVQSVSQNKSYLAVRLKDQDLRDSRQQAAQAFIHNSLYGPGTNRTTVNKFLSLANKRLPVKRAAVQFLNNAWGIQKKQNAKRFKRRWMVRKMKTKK
Sequence of UniProt Q15738 (Q15738 whole entry, looked up): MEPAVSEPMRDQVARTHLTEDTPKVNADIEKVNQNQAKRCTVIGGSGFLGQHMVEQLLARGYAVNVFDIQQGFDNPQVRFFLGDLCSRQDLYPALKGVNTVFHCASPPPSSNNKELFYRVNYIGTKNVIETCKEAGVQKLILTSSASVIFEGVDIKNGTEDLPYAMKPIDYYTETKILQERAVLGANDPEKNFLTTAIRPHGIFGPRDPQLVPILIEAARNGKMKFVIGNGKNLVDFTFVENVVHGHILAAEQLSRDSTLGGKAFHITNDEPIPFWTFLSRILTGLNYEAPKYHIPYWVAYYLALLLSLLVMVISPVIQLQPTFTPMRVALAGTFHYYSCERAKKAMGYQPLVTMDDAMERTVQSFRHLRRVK
Sequence of UniProt Q12968 (Q12968 whole entry, looked up): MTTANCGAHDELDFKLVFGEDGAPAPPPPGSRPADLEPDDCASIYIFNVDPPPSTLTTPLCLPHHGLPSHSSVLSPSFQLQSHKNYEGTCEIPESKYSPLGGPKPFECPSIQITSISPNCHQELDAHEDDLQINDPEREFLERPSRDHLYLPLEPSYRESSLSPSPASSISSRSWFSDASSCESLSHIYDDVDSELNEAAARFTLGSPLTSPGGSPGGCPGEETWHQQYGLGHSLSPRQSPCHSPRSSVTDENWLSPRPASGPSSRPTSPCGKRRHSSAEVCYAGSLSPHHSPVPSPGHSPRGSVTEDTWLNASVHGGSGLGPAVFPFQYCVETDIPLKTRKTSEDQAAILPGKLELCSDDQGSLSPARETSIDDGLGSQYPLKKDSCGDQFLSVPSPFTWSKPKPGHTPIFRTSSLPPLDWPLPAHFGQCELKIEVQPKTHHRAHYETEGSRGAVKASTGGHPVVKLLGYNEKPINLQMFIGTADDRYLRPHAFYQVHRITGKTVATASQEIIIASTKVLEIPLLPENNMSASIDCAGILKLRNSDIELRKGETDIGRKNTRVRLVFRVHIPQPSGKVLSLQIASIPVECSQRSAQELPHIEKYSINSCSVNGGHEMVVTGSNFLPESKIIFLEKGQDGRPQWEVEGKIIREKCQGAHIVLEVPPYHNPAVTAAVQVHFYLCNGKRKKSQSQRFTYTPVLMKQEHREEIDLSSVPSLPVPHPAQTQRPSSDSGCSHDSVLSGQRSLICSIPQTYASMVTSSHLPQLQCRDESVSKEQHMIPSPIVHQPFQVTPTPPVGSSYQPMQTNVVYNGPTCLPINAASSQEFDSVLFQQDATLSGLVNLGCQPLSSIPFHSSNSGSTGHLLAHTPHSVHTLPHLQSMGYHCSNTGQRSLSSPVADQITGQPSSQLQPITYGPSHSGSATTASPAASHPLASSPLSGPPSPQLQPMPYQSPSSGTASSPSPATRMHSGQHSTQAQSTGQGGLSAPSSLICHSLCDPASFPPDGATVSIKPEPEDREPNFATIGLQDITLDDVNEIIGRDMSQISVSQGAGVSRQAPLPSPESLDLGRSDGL
Sequence of UniProt P17568 (P17568 whole entry, looked up): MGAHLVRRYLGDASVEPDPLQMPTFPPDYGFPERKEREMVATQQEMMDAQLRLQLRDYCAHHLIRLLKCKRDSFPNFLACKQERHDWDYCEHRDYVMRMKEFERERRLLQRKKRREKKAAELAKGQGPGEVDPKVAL
Sequence of UniProt Q86WC4 (Q86WC4 whole entry, looked up): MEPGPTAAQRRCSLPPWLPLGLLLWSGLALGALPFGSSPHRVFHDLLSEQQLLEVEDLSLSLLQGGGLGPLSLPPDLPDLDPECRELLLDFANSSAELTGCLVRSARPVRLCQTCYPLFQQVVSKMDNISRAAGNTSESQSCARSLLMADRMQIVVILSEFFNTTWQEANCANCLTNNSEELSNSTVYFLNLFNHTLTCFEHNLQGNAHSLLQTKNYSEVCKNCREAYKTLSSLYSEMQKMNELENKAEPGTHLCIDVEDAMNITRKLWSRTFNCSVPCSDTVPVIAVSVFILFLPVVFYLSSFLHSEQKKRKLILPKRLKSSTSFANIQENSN

| Target | log2 fold change (IRAK-1-4 Inhibitor I) | log2 fold change (ibrutinib) | log2 fold change [1] | log2 fold change (ralimetinib) | log2 fold change [2] | log2 fold change [3] | log2 fold change [4] | log2 fold change (pinometostat) | log2 fold change [5] | log2 fold change [6] | log2 fold change [7] | log2 fold change [8] | log2 fold change [9] | log2 fold change [10] | log2 fold change (Nexturastat A) | log2 fold change (vemurafenib) | log2 fold change [11] | log2 fold change [12] | log2 fold change (givinostat) | log2 fold change (barasertib) |
| --- | --- | --- | --- | --- | --- | --- | --- | --- | --- | --- | --- | --- | --- | --- | --- | --- | --- | --- | --- | --- |
| NFATC3 (UniProt Q12968) | -0.116 | 0.01 | -0.406 (active) | 0.386 (active) | -0.105 | -0.209 | 0.145 | 0.053 | 0.015 | -0.036 | 0.067 | -0.506 | 0 | -0.055 | 0.047 | -0.033 | 0.094 | 0.116 | 0.088 | 0.019 |
| MSH3 (UniProt P20585) | -0.001 | -0.002 | 0.054 | -0.053 | 0.01 | 0.068 | 0.056 | 0.043 | 0.023 | 0.27 (active) | 0.029 | -0.033 | 0.021 | -0.101 | -0.015 | 0.019 | 0.053 | -0.013 | 0.002 | -0.001 |
| NUDT1 (UniProt P36639) | 0.025 | 0.943 (active) | 0.816 (active) | 1.69 (active) | -0.263 | 0.946 (active) | -0.082 | -0.017 | -0.069 | 0.074 | -0.016 | -0.058 | -0.064 | -0.164 | -0.086 | -0.004 | 0.209 | -0.026 | -0.042 | -0.03 |
| MRPS15 (UniProt P82914) | -0.062 | -0.022 | -0.024 | 0.014 | -0.12 | -0.041 | 0.004 | 0.041 | -0.01 | -0.2 | 0.04 | -0.026 | -0.017 | -0.022 | 0.058 | -0.037 | 0.062 | 0.023 | 0.027 | 0.004 |
| MRPS9 (UniProt P82933) | -0.061 | 0.024 | -0.022 | -0.023 | 0.001 | -0.059 | 0.07 | 0.018 | -0.048 | -0.243 (active) | 0.053 | -0.025 | -0.029 | 0.02 | 0.057 | -0.043 | 0.053 | -0.019 | 0.026 | -0.043 |
| OSTM1 (UniProt Q86WC4) | 0.05 | -0.006 | 0.013 | 0.042 | -0.081 | -0.041 | 0.079 | -0.056 | 0.015 | -0.024 | -0.051 | -0.047 | 0 | 0.056 | -0.033 | 0.017 | 0.093 | -0.03 | 0.146 | -0.023 |
| NDUFB7 (UniProt P17568) | 0.012 | 0.008 | 0.007 | 0.079 | -0.034 | -0.002 | -0.055 | -0.017 | 0.014 | 0.004 | 0.037 | -0.006 | 0.063 | 0.027 | 0.023 | 0.018 | -0.014 | -0.124 | -0.367 (active) | -0.012 |
| OGFOD1 (UniProt Q8N543) | 0.07 | -0.036 | 0.009 | -0.05 | -0.023 | -0.018 | 0.035 | -0.011 | -0.028 | 0.036 | -0.013 | -0.01 | 0.013 | 0.033 | -0.061 | -0.01 | -0.006 | 0.006 | -0.112 | 0.009 |
| NCOR1 (UniProt O75376) | 0.052 | 0.078 | -0.46 (active) | 0.01 | 0.011 | 0.055 | 0.022 | 0.05 | -0.084 | 0.093 | -0.035 | -0.075 | -0.195 | 0.101 | -0.079 | 0.01 | -0.149 | -0.079 | 0.014 | -0.094 |
| NSDHL (UniProt Q15738) | 0.004 | 0.193 | -0.049 | -0.01 | 0.173 | -0.084 | -0.024 | -0.078 | -0.021 | 0.056 | 0.073 | -0.005 | 0.029 | -0.001 | -0.111 | 0.07 | -0.027 | -0.031 | -0.013 | -0.004 |
| NOL7 (UniProt Q9UMY1) | -0.139 | 0.036 | 0.158 | 0.041 | 0.043 | 0.016 | 0.141 | 0.242 | 0.059 | -0.485 | -0.06 | -0.055 | -0.048 | -0.193 | 0.214 | -0.14 | -0.121 | 0.088 | 0.031 | -0.092 |
| OTUD4 (UniProt Q01804) | 0.007 | 0.008 | -0.029 | 0.1 | 0.013 | 0.035 | 0.052 | 0.128 | -0.033 | 0.244 | -0.038 | -0.017 | -0.035 | -0.069 | 0.055 | -0.016 | 0.007 | -0.03 | 0.05 | -0.083 |
| NFYC (UniProt Q13952) | -0.023 | -0.042 | -0.023 | -0.09 | -0.046 | 0.019 | -0.061 | -0.087 | 0.046 | 0.332 (active) | 0.005 | 0.011 | -0.061 | 0.019 | -0.087 | -0.006 | -0.001 | -0.031 | 0.001 | 0.028 |
| MRPL46 (UniProt Q9H2W6) | -0.069 | -0.012 | 0.077 | 0.029 | -0.008 | -0.073 | 0.064 | 0.03 | -0.004 | -0.026 | 0.061 | -0.044 | -0.009 | -0.064 | 0.076 | -0.061 | -0.006 | 0.009 | -0.003 | -0.008 |
| MRPS6 (UniProt P82932) | -0.193 | -0.007 | -0.079 | 0.012 | -0.158 | -0.003 | -0.009 | -0.007 | 0.003 | -0.139 | 0.081 | -0.052 | 0.006 | 0.128 | 0.076 | 0.1 | 0.059 | 0.062 | 0.037 | -0.017 |
